Here are results for 96 molecules from PubChem BioAssay AID372 (MTDP, 2006).

SMILES strings stand for the structures. Out of some 100,000 compounds screened, about 770 (0.77%) were called active. No stated cut-off is given here; in the data, active means inhibition above about 50%; inactive means the rest. The list comes from a sample in which actives are over-represented; it also holds similar structures and randomly drawn compounds.

The assay addresses Gag-Pol polyprotein (Human immunodeficiency virus type 1 group M subtype B (isolate HXB2)) (UniProt P04585). Kind of assay: RNase H inhibition, HIV 1 Gag Pol polyprotein, FRET biochemical assay, screening (AID 372). The following applies: HIV-1 RT RNase H, FRET RNA/DNA substrate fluorescence; at 10 µM; stronger effect = higher value.
In the case of `COc1ccc(/C=N/n2nnnc2N)cc1Br`, the inhibition was 30% (inactive).

With `Cc1cc(OS(C)(=O)=O)c2c(-c3ccccc3)cc(=O)oc2c1`, the inhibition was 19% (inactive).

Take `Cc1ccc(N(CC(=O)NC2CCCCC2)S(=O)(=O)c2ccc(F)cc2)cc1`: the inhibition was 56% (active).

Turning to `CCOc1cc(/C=C2\SC(N)=NC2=O)ccc1OCCOc1ccc(Cl)c(C)c1`, the inhibition is 30% (inactive).

For the molecule `COc1cc(/C=C2\SC(N)=NC2=O)cc(Br)c1OC(=O)c1cccc2ccccc12`, the inhibition was 35% (inactive).

`O=C1CC(c2ccc(Cl)cc2)CC2=C1C(c1ccccc1F)Nc1ccccc1N2` (stereo unspecified): the inhibition is 0% (inactive).

Consider `CCOC(=O)C1=NN(c2ccccc2)C(=O)/C1=C\c1ccc(F)cc1`, for which the inhibition was 0% (inactive).

With `Cc1ccc(-c2nc3ccccc3o2)cc1NC(=O)c1cccc(Cl)c1Cl`, the inhibition is 43% (inactive).

Turning to `CCc1c(C)sc(NC(=O)c2ccncc2)c1C(=O)OC`, the inhibition was 73% (active).

For the molecule `O=C1C(=O)N(c2cccnc2)C(c2ccc(F)cc2)/C1=C(\O)c1ccc(Cl)cc1` (stereo unspecified), the inhibition was 2% (inactive).

With `Cc1ccc([N+](=O)[O-])cc1/C=C1/SC(=S)N(c2cccc(C(F)(F)F)c2)C1=O`, the inhibition was 5% (inactive).

For `CC1=CC(C)(C)N(C(=O)c2ccccc2)c2ccccc21`, the inhibition was 10% (inactive).

Turning to `Nc1c(Cl)cc(Br)c2c1C(=O)c1ccccc1C2=O`, the inhibition is 6% (inactive).

As for `Cc1ccc(-n2c(C)cc(C=C3C(=O)NC(=S)NC3=O)c2C)cc1C`, the inhibition is 19% (inactive).

Turning to `CCC(=O)Nc1sc(Cc2ccccc2)c(C)c1C(N)=O`, the inhibition was 1% (inactive).

On to `CCCOc1ccc(/C=C/C(=O)Nc2ccc(S(=O)(=O)Nc3ncccn3)cc2)cc1OC`, for which the inhibition is 61% (active).

As for `Cc1ccc(-c2nc3ccccc3o2)cc1NC(=O)COc1ccccc1`, the inhibition was 8% (inactive).

Take `COc1ccc(CNC(=O)C(=O)Nc2ccccc2OC)cc1`: the inhibition is 44% (inactive).

Regarding `O=C1C=C/C(=N\S(=O)(=O)c2ccc(Cl)c([N+](=O)[O-])c2)c2ccccc21`, the inhibition is 34% (inactive).

For the molecule `CC(=O)NC(c1ccccc1)C1C(=O)N(c2ccccc2)N=C1C` (stereo unspecified), the inhibition is 4% (inactive).

Take `Cc1ccc(C(=O)Nc2ccc(Nc3ccccc3)cc2)cc1[N+](=O)[O-]`: the inhibition is 15% (inactive).

For `COc1ccc(NC(=O)c2ccc(-c3ccccc3)cc2)cc1`, the inhibition was 8% (inactive).

For `CCOc1ccc(C(=O)Nc2ccc(C(C)=O)cc2)cc1[N+](=O)[O-]`, the inhibition was 5% (inactive).

For the molecule `O=C(NC(=S)Nc1ccc(Cl)c(-c2nc3cc(Cl)ccc3o2)c1)c1ccc(F)cc1`, the inhibition is 53% (active).

As to `CC(C)(C)c1cc(C(=O)Nc2nsc(-c3ccccc3)n2)cc(C(C)(C)C)c1`, the inhibition was 7% (inactive).

On to `Cc1ccc(N=Cc2c(O)n(C3CCCCC3)c(=O)n(C3CCCCC3)c2=O)cc1C`, for which the inhibition was 6% (inactive).

In the case of `CC1=C(C(=O)OCc2ccccc2)C(c2ccccc2Br)C2=C(CC(c3ccccc3)CC2=O)N1` (stereo unspecified), the inhibition is 32% (inactive).

For the molecule `COc1ccccc1CNc1cccc(F)c1`, the inhibition was 0% (inactive).

Take `Cc1cccc(-n2sc3c(c2=S)-c2ccccc2NC3(C)C)c1C`: the inhibition is 10% (inactive).

For `COc1cc(OC)c(OC)cc1CN1CCN(C/C=C/c2ccccc2)CC1`, the inhibition was 14% (inactive).

Turning to `O=C(O)CC(C(=O)O)N1C(=O)/C(=C\C(Cl)=C/c2ccc([N+](=O)[O-])cc2)SC1=S` (stereo unspecified), the inhibition is 14% (inactive).

In the case of `O=C(CCCN1C(=O)c2cccc3cccc(c23)C1=O)N1CCCCC1`, the inhibition is 29% (inactive).

Turning to `CCOC(=O)C1=C(C)N=c2s/c(=C\c3ccc(-c4ccc(Cl)cc4Cl)o3)c(=O)n2C1c1ccc(OC)cc1` (stereo unspecified), the inhibition was 12% (inactive).

As for `COc1cc(/C=C2\SC(=S)NC2=O)cc(Br)c1OC(C)=O`, the inhibition was 4% (inactive).

On to `Oc1ccc(/C=N/N=C/c2ccc(O)c(O)c2)cc1O`, for which the inhibition was 69% (active).

On to `Cc1c(NC(=O)c2cc([N+](=O)[O-])ccc2Cl)cccc1-c1nc2ccccc2s1`, for which the inhibition is 6% (inactive).

Turning to `O=C(Nc1ccc(S(=O)(=O)N2CCCCCC2)cc1)c1ccc(Cl)cc1Cl`, the inhibition was 8% (inactive).

In the case of `CCN(Cc1ccccc1)C(=O)c1ccccc1C`, the inhibition is 6% (inactive).

As to `Cc1ccc(/C=N/NC(=O)Cc2ccc(Cl)cc2)o1`, the inhibition is 7% (inactive).

On to `N#C/C(=C\c1ccc(O)c(O)c1)c1nc(-c2cccc([N+](=O)[O-])c2)cs1`, for which the inhibition is 60% (active).

Regarding `COc1cc(NC(=O)c2ccc(C(C)(C)C)cc2)ccc1NC(=O)c1cc2ccccc2o1`, the inhibition was 7% (inactive).

In the case of `Oc1c(Cl)cc(Cl)cc1C=Nc1ccc(-c2nc3ccccc3[nH]2)cc1`, the inhibition was 0% (inactive).

For the molecule `CC(C)(C)c1ccc(S(=O)(=O)Nc2ccc(-c3ccc(NS(=O)(=O)c4ccc(C(C)(C)C)cc4)c(Cl)c3)cc2Cl)cc1`, the inhibition was 23% (inactive).

With `COc1cc(/C=N/N2C(=O)c3cccc4cccc(c34)C2=O)cc(I)c1O`, the inhibition is 13% (inactive).

For the molecule `O=C(Cc1ccc(Cl)cc1)Nc1cccc(-c2nc3cc(Cl)cc(Cl)c3o2)c1`, the inhibition was 2% (inactive).

`COC(=O)c1ccccc1NS(=O)(=O)c1ccccc1`: the inhibition was 57% (active).

With `COc1ccccc1/C=C1\SC(NC(C)=O)=NC1=O`, the inhibition was 17% (inactive).

Regarding `Cc1cccc(-n2c(O)c(/C=C3\C=CC=N3)c(=O)[nH]c2=S)c1`, the inhibition is 11% (inactive).

For `Cc1cc(I)ccc1NC(=O)c1ccccc1F`, the inhibition is 8% (inactive).

On to `CCC(C)c1ccc(NC(=O)Cc2ccc(Cl)cc2)cc1` (stereo unspecified), for which the inhibition was 10% (inactive).

With `O=CNC(NC(=S)Nc1cc(Cl)ccc1Cl)C(Cl)(Cl)Cl` (stereo unspecified), the inhibition is 17% (inactive).

`O=C1NC(=O)N(Cc2ccco2)C(=O)/C1=C\C=C\c1ccccc1`: the inhibition is 52% (active).

`COc1cc(C=O)ccc1OCCOc1cccc(Oc2ccccc2)c1`: the inhibition is 21% (inactive).

As to `O=C(NC(=S)Nc1ccc(Cl)c([N+](=O)[O-])c1)c1ccc(-c2ccccc2)cc1`, the inhibition is 13% (inactive).

Turning to `COc1cc([N+](=O)[O-])ccc1-c1ccc(/C=C2/C(=O)N(c3ccc(C)cc3)N=C2C)o1`, the inhibition was 6% (inactive).

For `C=CCOc1ccc(/C=C2/C(=O)NC(=O)N(c3ccccc3F)C2=O)cc1`, the inhibition was 7% (inactive).

As for `Cc1ccc(Cl)cc1NC(=O)c1ccc(CN(c2ccccc2)S(C)(=O)=O)cc1`, the inhibition was 10% (inactive).

Turning to `O=C(Nc1ccc(NC(=O)c2cc([N+](=O)[O-])cc([N+](=O)[O-])c2)cc1)c1cccc(Br)c1`, the inhibition is 12% (inactive).

With `O=S(=O)(Oc1ccccc1/C=N/NC(=S)Nc1ccccc1)c1ccccc1`, the inhibition is 52% (active).

Regarding `Cc1ccc(-c2ccccc2)n1-c1ccc(Cl)c(C(=O)O)c1`, the inhibition is 3% (inactive).

In the case of `N#Cc1c(SCC(=O)c2ccc(Cl)cc2)nc2c(c1-c1ccco1)CCCC2`, the inhibition is 12% (inactive).

With `NC(N)=NS(=O)(=O)c1ccc(NC(=S)Nc2ccccc2)cc1`, the inhibition is 6% (inactive).

As for `O=S(=O)(c1ccc(-c2csc(Nc3ccc4c(c3)OCO4)n2)cc1)N1CCOCC1`, the inhibition was 8% (inactive).

As to `CCOc1ccc(-n2nc3cc(C)c(N)cc3n2)cc1`, the inhibition is 24% (inactive).

For the molecule `CCOc1ccccc1OCCOc1ccc(C=O)cc1`, the inhibition was 19% (inactive).

As to `O=C(O)c1ccc(Nc2ccnc3cc(Cl)ccc23)cc1`, the inhibition is 3% (inactive).

In the case of `O=C(CSc1nnc(-c2ccccc2)n1-c1ccccc1)N/N=C/C=C/c1ccccc1`, the inhibition was 15% (inactive).

With `Cc1ccc(/C=C2\SC(=S)N(CCC(=O)Nc3ccc(Cl)cc3)C2=O)cc1`, the inhibition is 18% (inactive).

As for `N#Cc1ccc(C=Nc2cc(Cl)cc(Cl)c2)cc1`, the inhibition was 11% (inactive).

As for `O=C(Nc1ccc(Cl)c(Cl)c1)OCCOc1ccccc1`, the inhibition is 50% (active).

In the case of `O=C(NNc1nc(Nc2ccccc2)nc(N2CCOCC2)n1)Nc1ccc(Cl)cc1`, the inhibition was 72% (active).

As to `O=C(COc1ccc(Cl)cc1Cl)n1cc([N+](=O)[O-])cn1`, the inhibition is 6% (inactive).

For the molecule `CCOC(=O)C1=C(C)N=c2s/c(=C\c3ccc(OCc4cccc5ccccc45)c(OC)c3)c(=O)n2C1c1ccc(OC)cc1` (stereo unspecified), the inhibition is 14% (inactive).

`Cc1cccc(N2C(=O)NC(=O)/C(=C\C=C\c3ccccc3[N+](=O)[O-])C2=O)c1`: the inhibition is 24% (inactive).

On to `O=[N+]([O-])c1ccc(N2CCOCC2)cc1Sc1cccc2cccnc12`, for which the inhibition was 24% (inactive).

`COc1ccc(C(=O)NC(CC(=O)O)c2ccccc2)cc1` (stereo unspecified): the inhibition is 0% (inactive).

Turning to `Cc1c(O)ccc2c(=O)c(-c3ccccc3Cl)coc12`, the inhibition is 9% (inactive).

`COC(=O)c1ccccc1NC(=O)COc1ccc(Cl)cc1C`: the inhibition was 4% (inactive).

For `Cc1ccc(NC(=O)c2ccc(Cl)c(Cl)c2)c([N+](=O)[O-])c1`, the inhibition is 1% (inactive).

Consider `Cc1cccc(NC(=O)c2cc(I)ccc2Cl)n1`, for which the inhibition is 0% (inactive).

`O=S(=O)(Nc1cccc(C(F)(F)F)c1)c1ccc(F)cc1`: the inhibition was 0% (inactive).

`O=C(O)c1ccc(-c2cc(Cl)ccc2Cl)o1`: the inhibition was 0% (inactive).

For `Clc1ccc(COc2ccc(/C=N/n3cnnc3)cc2)c(Cl)c1`, the inhibition is 3% (inactive).

In the case of `O=C(CSc1nc2ccccc2s1)NNC(=S)Nc1ccc(Cl)cc1`, the inhibition is 65% (active).

For `Cc1ccn2c(-c3csc(Nc4ccc(O)cc4)n3)c(C)nc2c1`, the inhibition was 8% (inactive).

Take `CC1(C)CC(=O)C=C(Nc2cc([N+](=O)[O-])ccc2N)C1`: the inhibition is 7% (inactive).

As to `CCOC(=O)C1=C(C)N=c2s/c(=C/c3ccc(-c4cc([N+](=O)[O-])ccc4OC)o3)c(=O)n2C1c1cccs1` (stereo unspecified), the inhibition is 8% (inactive).

On to `CC(C)(C)N(Cc1ccccc1)C(=O)CCN1C(=O)/C(=C\c2cccs2)SC1=S`, for which the inhibition was 12% (inactive).

In the case of `CCOC(=O)c1c(NC(=O)Cc2ccc(OC)cc2)sc2c1CCN(C(=O)OCC)C2`, the inhibition was 50% (active).

On to `CC(=O)c1cccc(NC(=O)/C(=C\c2ccc(Br)cc2)NC(=O)c2ccc(C)cc2)c1`, for which the inhibition is 42% (inactive).

Consider `CCN(CC)CCOc1ccccc1C`, for which the inhibition was 3% (inactive).

On to `Cn1c(-c2ccc(-c3nc4cnccc4n3C)cc2)nc2cnccc21`, for which the inhibition was 70% (active).

As for `Cc1ccc(-n2nc3cc(C)c(NC(=O)c4ccccc4Br)cc3n2)cc1`, the inhibition was 4% (inactive).

As to `CC(=O)C1(C)CC(C#N)(C#N)C(C#N)=C1N` (stereo unspecified), the inhibition was 0% (inactive).

As for `Cc1ccc(NC(=S)NC(=O)/C=C/c2ccccc2)cc1Cl`, the inhibition is 51% (active).

Take `COc1ccc(OC)c(S(=O)(=O)n2nnc3ccccc32)c1`: the inhibition was 3% (inactive).
